Screens deposited in PubChem BioAssay by several laboratories.
SENP8 block-1 – SENP8 protease inhibitors, primary screen, biochemical, luminescence; Sentrin-specific protease 8 (Homo sapiens), Q96LD8; purified SENP8, Z-RLRGG-aminoluciferin cleavage; inhibition, % at 10 µM; actives 1.2% (n = 330,000); in the data active means inhibition above about 50%
SENP7 inh – SENP7 protease inhibitors, primary screen, biochemical, luminescence, uHTS | inhibition, % at 5 µM | Sentrin-specific protease 7 (Homo sapiens), Q9BQF6 | recombinant SENP7, Z-RLRGG-aminoluciferin luminescence, 40 min | actives 1.5% (n = 330,000) | AID 434973, 2010;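 active means inhibition above about 50% at the single test dose, limit read from the data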;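 further: plate controls were DMSO with enzyme for no effect and no enzyme buffer wells for full effect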
Platelet DG rel – inhibitors of platelet dense granule secretion, primary screen, cell-based, MLPCN, human platelets; human platelet-rich plasma, SFLLRN dense granule ATP release, luminescence; inhibition, %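 (compounds screened at 7.5 µM in platelet-rich plasma)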; actives 0.22% (n = 300,000); AID 1663, 2009;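 active means mean replicate score, as percent of positive control, at or above 50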
SENP6 block – SENP6 protease inhibitors, primary screen, biochemical, luminescence, uHTS | actives 1.8% (n = 330,000) | inhibition, % at 10 µM | Recombinant SENP6 catalytic domain, aminoluciferin luminescence | Sentrin-specific protease 6 (Homo sapiens), Q9GZR1;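 active means inhibition above about 50% at the single tested dose, limit read from the data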;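 further: plate controls were DMSO wells with enzyme for no effect and DMSO wells lacking enzyme for full effect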
Target sequence (Q9GZR1 628-1112 limits assumed): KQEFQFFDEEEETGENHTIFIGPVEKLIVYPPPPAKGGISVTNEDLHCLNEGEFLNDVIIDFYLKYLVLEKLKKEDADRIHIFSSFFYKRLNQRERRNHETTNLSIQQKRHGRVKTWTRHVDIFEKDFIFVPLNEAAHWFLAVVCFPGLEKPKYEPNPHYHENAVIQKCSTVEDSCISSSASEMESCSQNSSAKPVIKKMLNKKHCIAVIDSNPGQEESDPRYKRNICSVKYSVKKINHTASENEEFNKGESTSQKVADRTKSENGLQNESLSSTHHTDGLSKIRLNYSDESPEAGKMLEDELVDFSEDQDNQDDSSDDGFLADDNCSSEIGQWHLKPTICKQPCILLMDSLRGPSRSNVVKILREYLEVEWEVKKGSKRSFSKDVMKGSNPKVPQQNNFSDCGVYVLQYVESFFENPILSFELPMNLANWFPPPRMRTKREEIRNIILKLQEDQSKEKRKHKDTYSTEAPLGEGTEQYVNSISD
SENP8 block-2 – human SENP8 protease inhibitors, primary screen, biochemical, fluorescence, Nedd8 protein substrate, uHTS; Sentrin-specific protease 8 (Homo sapiens), Q96LD8; recombinant SENP8; inhibition, % at 20 µM; actives 0.64% (n = 360,000); AID 602440, 2012; in the data active means inhibition mostly above about 40%, no sharp cut-off; inactive means mostly below about 27%
* = called active by the depositor; ? = inconclusive; . = not tested or not shown. Most compounds without a hit are left out; they make up all but 2.4% or so of the library.

SMILES	SENP8 block-1	SENP7 inh	Platelet DG rel	SENP6 block	SENP8 block-2
CCOC(=O)c1sc(NC(=O)c2ccc(OC(C)=O)cc2)nc1C	68*	99*	.	98*	-53
CCCSc1nnc(NC(=O)Nc2ccccc2OC)s1	-21	-10	3	-20	30
COC(=O)C(C#N)c1nc2ccccc2nc1N1CCN(Cc2ccc3c(c2)OCO3)CC1 (stereo not given)	-2	9	56*	-7	.
COc1ccc2cc1Oc1ccc(cc1)CC1c3c(cc(OC)c4c3Oc3cc5c(cc3O4)CCNC5C2)CCN1C (stereo not given)	-5	-12	0	-13	45*
O=[N+]([O-])c1ccc(N2CCOCC2)nc1	6	8	0	-6	17
CC(CCN1CCC(CN2C(=O)C(=O)NC[C@@H]2Cc2ccccc2)CC1)c1ccccc1 (stereo not given in full)	.	.	.	.	0
CCOCCCN(C(=O)CNC(=O)c1ccco1)C(C(=O)NC1CCCC1)c1cccc(OC)c1 (stereo not given)	5	8	2	-18	1
NC1=C(Br)C(=O)c2ncccc2C1=O	.	.	.	.	96*
COc1cc(OC)c2c(c1)C(=O)c1cc(OC)cc(OC)c1C2=O	1	3	-3	-14	57*
O=C(Nc1ccc2c(c1)OCO2)c1c(F)cccc1F	-7	8	-3	29	12
O=C(C1CC(c2ccc(F)cc2)=NO1)N1CCc2ccccc2C1 (stereo not given)	-6	2	4	1	21
COc1ccc(/C=C2/C(=O)N(Cc3ccccc3)N=C2C)cc1	-2	2	-2	11	18
O=C(N/N=C/CCc1ccccc1)C1CCCCC1	4	4	-10	1	14
COc1ccc2ccccc2c1C1CC(=O)N2CN(C)CSC2=C1C#N (stereo not given)	4	-1	-5	14	42*
CCC(C)(C)C1CCc2[nH]nc(C(=O)N/N=C(\C)c3ccco3)c2C1 (stereo not given)	46	39	3	58*	26
Cc1ccc(NC(=O)Nc2ccno2)cc1	-4	-11	.	-22	22
Cc1ccc(Sc2ncccc2O)cc1	-6	-4	4	-1	10
Cn1c(C(=O)NCCc2ccccc2)cc(=O)n(C)c1=O	1	0	6	20	16
Cc1cc2nc(-c3cccnc3SCC(=O)NC3CC3)[nH]c2cc1C	81*	90*	1	88*	.
COC(=O)c1c(NC(=O)C2CC(=O)NN2Cc2ccccc2)sc(C)c1C (stereo not given)	0	6	60*	-11	-52
CCOC(=O)C1=CCN(S(=O)(=O)c2cccc(Cl)c2)C1c1ccc(F)cc1 (stereo not given)	.	.	.	.	14
O=C(NCCS(=O)(=O)NCc1ccccc1)c1ccc2c(c1)OCO2	3	-12	10	-1	20
Cc1ccccc1Nc1nc(-c2sc(NC(=O)c3cccc(Cl)c3)nc2C)cs1	60*	16	1	77*	.
Cc1cc(=O)[nH]c2ccc(S(=O)(=O)NC3CCCCC3)cc12	-5	-9	63*	-2	4
CN(C)c1ccc(Cc2cc3c(O)ccc(O)c3cc(Cc3ccc(N(C)C)cc3)c2=O)cc1	.	.	.	.	52*
SMILES	SENP8 block-1	SENP7 inh	Platelet DG rel	SENP6 block	SENP8 block-2
Cc1nnc(N/N=C/c2ccccc2C(F)(F)F)n1N	4	0	-1	16	12
COc1cc(/C=N/Nc2nc3ccccc3o2)cc(OC)c1O	2	-5	0	5	-99
CCN1/C(=C/c2ccc3ccccc3[n+]2CC)C=Cc2ccccc21	12	8	18	-2	42*
O=C(/C=C/c1ccc(Cl)cc1Cl)Nc1ccncc1	56*	43	1	78*	15
O=C(NC(=O)c1ccccc1)Nc1ccc(-c2cnco2)cc1	-11	39	8	-2	24
Cc1[nH]n(-c2ccccc2)c(=O)c1C(c1cccc([N+](=O)[O-])c1)c1c(C)[nH]n(-c2ccccc2)c1=O	-13	15	12	11	49*
O=C1NCCN(Cc2ccc(Cl)c(F)c2)C1CC(=O)N1CCCCO1 (stereo not given)	-2	2	4	13	-76
O=C(CC1C(=O)NCCN1Cc1ccccc1C(F)(F)F)NC1CCCCCC1 (stereo not given)	1	15	2	13	-33
Nc1c(Cl)ncnc1N/N=C/c1ccc(O)cc1	95*	96*	72*	96*	-137
CC(C)Cc1csc(NC(=O)c2ccc(F)cc2)c1C(=O)O	84*	2	9	89*	-49
COc1cc(/C=C2/SC(=S)N(Cc3ccccc3)C2=O)cc(Cl)c1O	.	.	7	.	46*
O=C(O)c1ccc(N/N=C/C2=Cc3ccccc3OC2)cc1	98*	99*	31	101*	-231
N#C/C(=C\c1ccc(-c2nc3ccccc3s2)o1)C(N)=O	16	49	-1	31	-348
COc1c(/C=C2\SC(=Nc3ccccc3Cl)NC2=O)cccc1[N+](=O)[O-]	-44	9	?	-36	14
COc1cccc2sc3cc(NCc4ccc(C)o4)ccc3c(=O)c12	42	58*	.	30	-466
C[C@@H](OC(=O)N1CCCCC1)[C@H]1O[C@]2(C)CCCC[C@H]1O2	1	-5	.	-1	5
COC(CNC(=O)c1ccc2c3c(onc13)-c1ccccc1C2=O)OC	23	25	6	45	102*
Nc1nonc1C(=O)N/N=C/c1ccc(-c2cccc(C(=O)O)c2)o1	27	3	10	58*	.
CN(C)S(=O)(=O)c1ccc(C(=O)NN2C(=O)NC3(CCCCC3)C2=O)cc1	-6	-4	.	-5	3
S=C(Nc1ccccc1)Nc1ccccn1	.	.	.	.	11
Cc1ccc(C)c(N2CCN(S(=O)(=O)c3ccc4c(c3)OCCO4)CC2)c1	-2	4	57*	-8	13
CC1=Nc2cccc3cccc(c23)N1	4	13	2	14	47*
Cc1ccc(CCNC(=O)c2coc3nc4ccccc4nc23)cc1	-8	-5	3	3	-493
Cc1ccc(-c2cn(-c3ccccc3)c(=S)[nH]2)cc1C	66*	87*	-1	81*	12
CC1(C(=O)Nc2ccc3c(c2)OCCO3)CCN1Cc1ccc(-c2ccccn2)cc1 (stereo not given)	.	.	.	.	18
CC1CC(C)CN(S(=O)(=O)c2ccc3c(c2)CCN3C(=O)C2CC2)C1 (stereo not given)	-7	8	22	-2	3
COc1ccc(-c2cc(-c3cc(OC)ccc3O)[nH]n2)cc1	26	45	4	-2	-14
